# PubChem BioAssay
# Calls of active or inactive are those of the source.
# Experiments:
# [1] = binders of probe aFSTL3 on microarray, primary screen, stem cell growth factor project, biochemical, small-molecule microarray, fluorescence 635/667 (AID 1064); conditions: higher = more signal;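 note: measures binding of the biotinylated anti-FSTL3 antibody to printed compounds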
# [2] = binders from COS7 lysate, DM2A8 probe, primary screen, torsin A project, cell lysate, small-molecule microarray, fluorescence 635/667 (AID 1065); conditions: higher = more signal, COS7 lysate expressing mutant human TOR1A
# [3] = binders of probe aFGF2 on microarray, primary screen, stem cell growth factor project, biochemical, small-molecule microarray, fluorescence 635/667 (AID 1067); conditions: higher = more signal;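 note: measures binding of biotinylated aFGF2 protein to printed compounds on slides; z-score merges feature fluorescence and signal-to-noise across triplicate slides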
# [4] = binders of probe aFGF10 on microarray, primary screen, stem cell growth factor project, biochemical, small-molecule microarray, fluorescence 635/667 (AID 1071); conditions: higher = more signal;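 note: score merges 667 nm spot intensity and signal to noise from triplicate slides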
# [5] = biological target: Neurogenic locus notch homolog protein 2 (Homo sapiens) (UniProt Q04721); test: Notch2 binders on small-molecule microarrays, primary screen, biochemical, small-molecule microarray, 635 nm fluorescence, stem cell growth factors (AID 1073); conditions: Notch2 binding, higher = more signal
# Sequence of Neurogenic locus notch homolog protein 2 (Homo sapiens) (Q04721 whole entry, looked up, canonical isoform): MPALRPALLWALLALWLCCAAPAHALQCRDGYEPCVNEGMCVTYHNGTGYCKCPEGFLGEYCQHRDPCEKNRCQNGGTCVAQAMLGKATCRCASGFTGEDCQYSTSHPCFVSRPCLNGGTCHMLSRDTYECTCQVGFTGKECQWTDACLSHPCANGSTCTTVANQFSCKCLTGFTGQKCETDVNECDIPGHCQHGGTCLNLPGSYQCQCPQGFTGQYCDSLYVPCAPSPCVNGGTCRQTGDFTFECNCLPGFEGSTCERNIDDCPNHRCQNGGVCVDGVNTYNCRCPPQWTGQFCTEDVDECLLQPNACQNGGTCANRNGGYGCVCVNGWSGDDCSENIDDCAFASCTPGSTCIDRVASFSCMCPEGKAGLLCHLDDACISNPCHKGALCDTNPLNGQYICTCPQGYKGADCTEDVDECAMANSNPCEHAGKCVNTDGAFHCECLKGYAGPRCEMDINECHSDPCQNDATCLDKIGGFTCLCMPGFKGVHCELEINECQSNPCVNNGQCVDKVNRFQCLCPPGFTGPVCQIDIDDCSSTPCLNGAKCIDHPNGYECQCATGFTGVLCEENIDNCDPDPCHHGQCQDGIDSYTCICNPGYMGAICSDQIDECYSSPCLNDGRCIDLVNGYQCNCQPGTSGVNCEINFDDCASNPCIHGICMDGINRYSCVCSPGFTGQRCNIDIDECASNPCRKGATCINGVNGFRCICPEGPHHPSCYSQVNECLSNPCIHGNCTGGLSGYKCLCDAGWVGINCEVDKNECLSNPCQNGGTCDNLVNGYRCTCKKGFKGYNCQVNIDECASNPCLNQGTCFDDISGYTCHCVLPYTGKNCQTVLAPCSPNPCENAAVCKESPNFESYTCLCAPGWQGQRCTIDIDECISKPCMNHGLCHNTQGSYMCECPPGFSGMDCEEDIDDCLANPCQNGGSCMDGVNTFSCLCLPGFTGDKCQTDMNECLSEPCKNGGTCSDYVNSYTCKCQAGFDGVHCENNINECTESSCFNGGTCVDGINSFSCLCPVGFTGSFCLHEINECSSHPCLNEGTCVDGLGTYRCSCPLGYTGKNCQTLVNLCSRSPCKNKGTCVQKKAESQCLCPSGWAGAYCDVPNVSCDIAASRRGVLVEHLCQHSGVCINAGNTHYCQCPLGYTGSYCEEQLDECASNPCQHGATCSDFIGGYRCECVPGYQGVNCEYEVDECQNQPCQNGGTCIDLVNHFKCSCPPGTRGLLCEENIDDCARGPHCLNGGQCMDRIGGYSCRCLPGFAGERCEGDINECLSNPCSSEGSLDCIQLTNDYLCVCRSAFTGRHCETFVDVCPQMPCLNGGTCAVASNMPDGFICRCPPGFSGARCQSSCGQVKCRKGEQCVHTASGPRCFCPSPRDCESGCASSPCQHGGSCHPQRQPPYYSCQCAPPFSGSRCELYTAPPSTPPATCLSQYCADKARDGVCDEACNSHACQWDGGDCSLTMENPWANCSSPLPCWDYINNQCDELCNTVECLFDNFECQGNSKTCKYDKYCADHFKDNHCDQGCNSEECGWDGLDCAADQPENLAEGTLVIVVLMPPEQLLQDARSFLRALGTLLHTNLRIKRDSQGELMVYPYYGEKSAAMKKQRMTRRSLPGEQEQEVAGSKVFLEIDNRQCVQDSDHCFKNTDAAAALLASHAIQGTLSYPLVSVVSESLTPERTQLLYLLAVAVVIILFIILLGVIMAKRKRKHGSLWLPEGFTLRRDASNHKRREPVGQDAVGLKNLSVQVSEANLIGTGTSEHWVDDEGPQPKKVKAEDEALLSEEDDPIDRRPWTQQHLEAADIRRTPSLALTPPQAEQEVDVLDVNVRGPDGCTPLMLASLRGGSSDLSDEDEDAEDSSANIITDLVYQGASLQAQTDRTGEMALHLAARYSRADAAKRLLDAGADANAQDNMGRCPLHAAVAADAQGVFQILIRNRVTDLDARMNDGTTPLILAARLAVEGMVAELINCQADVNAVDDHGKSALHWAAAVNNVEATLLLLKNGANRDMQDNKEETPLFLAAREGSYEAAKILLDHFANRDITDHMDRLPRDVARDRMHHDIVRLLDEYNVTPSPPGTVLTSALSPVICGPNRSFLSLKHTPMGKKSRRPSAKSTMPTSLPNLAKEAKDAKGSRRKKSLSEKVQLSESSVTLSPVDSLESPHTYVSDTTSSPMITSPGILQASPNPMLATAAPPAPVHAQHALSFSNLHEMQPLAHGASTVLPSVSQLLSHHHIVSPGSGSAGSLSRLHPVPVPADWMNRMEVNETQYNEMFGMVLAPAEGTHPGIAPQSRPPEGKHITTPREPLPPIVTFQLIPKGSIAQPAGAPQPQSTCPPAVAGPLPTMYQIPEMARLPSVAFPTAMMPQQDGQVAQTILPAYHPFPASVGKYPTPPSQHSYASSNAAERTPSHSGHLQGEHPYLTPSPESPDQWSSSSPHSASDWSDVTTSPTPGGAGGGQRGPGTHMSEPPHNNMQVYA
# [6] = biological target: Pro-neuregulin-1, membrane-bound isoform (Homo sapiens) (UniProt Q02297); test: NRG1 binders on small-molecule microarrays, primary screen, psychiatric disease protein project, biochemical, small-molecule microarray, fluorescence 635/667 (AID 1075); conditions: NRG1 binding, 635 nm fluorescence, higher = more signal;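 note: score combines 667 nm spot fluorescence with signal to noise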
# Sequence of Pro-neuregulin-1, membrane-bound isoform (Homo sapiens) (Q02297 whole entry, looked up, the tested form may be a part, canonical isoform): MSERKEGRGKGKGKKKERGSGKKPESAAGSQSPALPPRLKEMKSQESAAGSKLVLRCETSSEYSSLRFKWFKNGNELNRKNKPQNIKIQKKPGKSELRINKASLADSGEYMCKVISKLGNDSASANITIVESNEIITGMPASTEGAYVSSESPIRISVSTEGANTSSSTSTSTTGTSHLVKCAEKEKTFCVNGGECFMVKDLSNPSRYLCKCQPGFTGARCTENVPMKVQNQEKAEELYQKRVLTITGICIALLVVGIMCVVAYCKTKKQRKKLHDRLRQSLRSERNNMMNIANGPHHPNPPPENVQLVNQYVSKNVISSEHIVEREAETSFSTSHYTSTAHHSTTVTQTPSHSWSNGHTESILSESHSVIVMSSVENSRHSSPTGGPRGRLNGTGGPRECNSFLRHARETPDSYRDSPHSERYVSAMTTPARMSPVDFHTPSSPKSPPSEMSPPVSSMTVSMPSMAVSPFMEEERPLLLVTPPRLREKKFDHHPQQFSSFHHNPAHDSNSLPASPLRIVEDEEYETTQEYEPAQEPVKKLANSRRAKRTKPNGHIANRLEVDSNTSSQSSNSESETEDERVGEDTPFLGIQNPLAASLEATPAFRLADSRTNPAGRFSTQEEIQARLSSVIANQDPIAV
# [7] = system: Neuregulin-1 EGF-like domain; test: binders of neuregulin-1 EGF-like domain, primary screen, biochemical, small-molecule microarray, 635 nm fluorescence (AID 1081); conditions: small-molecule microarray binding, higher = more signal;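 note: binding of the protein to compounds printed on small-molecule microarray slides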
# [8] = FRG1 promoter luciferase signal modulators, primary screen, FRG1 inhibition for FSHD, cell-based, C2C12 myotubes, firefly/Renilla luciferase, luminescence (AID 1084); conditions: higher = more signal, called active from +8 up or from −8 down
# [9] = binders of probe aFST on microarray, primary screen, stem cell growth factor project, biochemical, small-molecule microarray, fluorescence 635/667 (AID 1086); conditions: higher = more signal;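 note: score merges 667 nm fluorescence with signal-to-noise of each printed compound spot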
# [10] = binders of probe aHhip on microarray, primary screen, stem cell growth factor project, biochemical, small-molecule microarray, fluorescence 635/667 (AID 1087); conditions: higher = more signal;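 note: score merges spot fluorescence at 667nm with spot signal to noise ratio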
SMILES,composite z-score [1],composite z-score [2],composite z-score [3],composite z-score [4],composite z-score [5],composite z-score [6],composite z-score [7],z-score [8],composite z-score [9],composite z-score [10]
CCCC/C=C/[C@H]([C@@H](O)Cc1ccccc1)N(CC#Cc1ccccc1)Cc1ccccc1Br,1.22,-0.37,-0.21,-1.17,-0.749,-0.169,-0.291,-0.506 (inactive),-0.74,-0.584
CCCC[C@@H]1C[C@H]1[C@@H](NC(=O)c1cccs1)c1ccc(Cl)cc1,0.521,-0.6,-0.141,-0.543,-1.45,-0.273,-0.669,0.902 (inactive),-0.531,-0.0003
O=C/C=C/c1ccc(/C=C/c2ccccc2)cc1,1.02,0.107,-0.105,-0.324,-0.429,-0.422,-0.34,3.71 (inactive),0.204,0.154
COc1cc2c(cc1OC)CN(C(=O)[C@H]1[C@@H]3C(=O)O[C@@H](c4ccccc4)[C@@H](c4ccccc4)N3[C@@H](c3ccccc3OCCO)[C@]13C(=O)Nc1ccc(C#CC4(O)CCCCCC4)cc13)CC2,-0.0648,0.705,0.0605,1.01,1.1,1.76,1.35,-2.24 (inactive),0.319,0.245
CO[C@H]1COC(=O)[C@@H](Cc2ccccc2)NC(=O)[C@@H](C)COC(=O)CC=C[C@@H]1C,-0.533,0.806,-0.142,-0.0799,-0.172,-0.923,-0.294,0.0824 (inactive),-0.0629,-0.0994
O=C(NCC(O)CO)[C@]1(Cc2ccccc2)N=C(c2ccc(OCCCO)cc2)O[C@@H]1c1ccccc1 (stereo not given in full),1.09,2.15,-0.104,-0.512,0.271,0.951,0.868,-1.63 (inactive),0.864,0.189
COCCOC(=O)N1C(=O)[C@@]2(c3cc(C#CCCO)ccc31)[C@H](C(=O)N1CCCCCCC1)[C@H]1C(=O)O[C@H](c3ccccc3)[C@H](c3ccccc3)N1[C@@H]2c1ccc(O)cc1,2.61,1.22,0.188,0.514,1.15,1.17,1.13,-2.05 (inactive),2.25,0.497
O=C1C2C=CC(C(O)C(c3ccccc3)c3ccccc3)N(Nc3ccc([N+](=O)[O-])cc3)C2C(=O)N1c1ccccc1 (stereo not given),0.141,0.311,0.138,1.16,1.64,1.84,1.27,0.117 (inactive),1.37,-0.0994
CCCC=C(CCC)[C@@H](NS(=O)(=O)c1cccc(C(F)(F)F)c1)c1ccc(C(=O)OC)cc1,2.23,0.131,0.731,-0.0446,0.318,-0.0702,0.53,2.49 (inactive),2.13,0.171
[N-]=[N+]=NCc1ccccc1C[C@@]1(C(=O)N2CCOCC2)N=C(c2ccc(OCCCO)cc2)O[C@@H]1c1ccccc1N=[N+]=[N-],0.308,0.968,0.345,0.819,1.59,1.13,1.26,-2.14 (inactive),0.889,-0.146
C=CC[C@@]1(C(=O)NCC(O)CO)N=C(c2ccc(OCCCO)cc2)O[C@@H]1c1ccccc1CN=[N+]=[N-] (stereo not given in full),0.325,0.674,-0.11,-0.355,0.13,1.79,1.23,-2.68 (inactive),0.966,-0.236
CCCC=C(CCC)[C@@H](NS(=O)(=O)c1ccc(C(F)(F)F)cc1)c1ccc(-c2ccccc2)cc1,0.357,0.0864,0.0407,0.309,1.5,0.801,1.02,-0.001 (inactive),1.38,2.14
COc1ccc([Si](C)(C)[C@H]2[C@H](CCO)O[C@@]3(C(=O)N(Cc4ccccc4)c4ccc(N5C(=O)c6cccc7cccc5c67)cc43)[C@@H]2C)cc1,0.334,-0.173,-0.144,0.0626,-0.0844,0.48,0.836,-1.3 (inactive),-0.268,3.71
C=CCC(OC(C)=O)[C@@H]1[C@@H](N(Cc2ccc(-c3ccccc3)cc2)C(=O)c2ccc(C)cc2)c2cc(OCCCO)ccc2N1C(=O)c1ccc(-c2ccccc2)cc1 (stereo not given in full),-0.0264,-0.192,-0.006,0.0126,-0.245,-0.0564,-0.538,-2.08 (inactive),0.186,-0.405
